From PubChem BioAssay AID651610 (Broad Institute, 2012) come the findings set out here.

Structures are written as SMILES. Among all 360,000 compounds or so, about 3,900 (1.1%) were called active.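 Rule for the calls: active = mean replicate inhibition score of at least 50 and every replicate individually at or above 50; inconclusive = only one of the two criteria met; inactive = mean below 50 and not all replicates reaching 50.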 This excerpt belongs to a sample that is enriched for actives.

This assay in a line: inhibitors of HIV-1 Env-driven cell-cell fusion, primary screen, HeLa-JRFL effector, CEM21 target cells, luciferase (AID 651610).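 Note: 0% = plate neutral controls and 100% = maraviroc near 300 nM.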 The following applies: hits give high values; at 16.7 µM unless noted.
Regarding `C[C@@H]1CN([C@@H](C)CO)C(=O)c2cc(NC(=O)Nc3cccc4ccccc34)ccc2O[C@H]1CN(C)Cc1ccc(Cl)c(Cl)c1`, the inhibition was 2.97% (inactive).

On to `COc1ccc2c3c([nH]c2c1)[C@@H](CO)N(C(=O)c1ccccc1)CC31CCN(Cc2cccnc2)CC1`, for which the inhibition was -8.66% (inactive).

Regarding `COCC(=O)Nc1ccc2c(c1)C(=O)N(C)[C@H]1CC[C@H](CC(=O)Nc3ccccc3)O[C@H]1CO2`, the inhibition was 12.1% (inactive).

On to `CN(C)CCN(C(=O)C1=COCCO1)c1nc2ccc(Cl)cc2s1`, for which the inhibition is -71.9% [at 12.3 µM] (inactive).

Consider `O=C1[C@H]2[C@@H](c3ccc(Cl)cc3)N3C(=O)N(c4cccc(F)c4)C(=O)[C@@]3(Cc3ccccc3)[C@H]2C(=O)N1C1CCCCC1`, for which the inhibition is 1.92% [at 12.3 µM] (inactive).

Take `C[C@H](CO)N1C[C@H](C)[C@@H](CN(C)C(=O)CCC(F)(F)F)OCCCC[C@H](C)Oc2ccc(NC(=O)C3CCCCC3)cc2C1=O`: the inhibition is -45.1% (inactive).

As for `CCN(CC)CCN(C(=O)c1cc(Cl)sc1Cl)c1nc2cc3c(cc2s1)OCO3`, the inhibition was 71.9% [at 12.3 µM] (active).

For `Cc1nn(Cc2ccc(F)cc2)c(C)c1NC(=O)c1noc2c1CCc1ccccc1-2`, the inhibition is 57.4% [at 12.3 µM] (active).

Take `COc1cccc(-c2cnc3c(c2)C(=O)N([C@H](C)CO)C[C@@H](C)[C@H](CN(C)Cc2ccc(F)cc2)O3)c1`: the inhibition is 7.73% (inactive).

`Cc1noc(C)c1NC(=O)N(C)C[C@H]1OCCCC[C@@H](C)Oc2ccc(NS(=O)(=O)c3ccc(Cl)cc3)cc2C(=O)N([C@@H](C)CO)C[C@H]1C`: the inhibition is -65.1% (inactive).

For the molecule `COc1ccc(N2C(=O)C(CC(=O)Nc3ccccc3)N(Cc3ccc(OC)c(OC)c3)C2=O)cc1` (stereo not given), the inhibition is 56.7% [at 12.3 µM] (active).

Regarding `CN(C)CC(=O)Nc1ccc2c(c1)[C@H]1C[C@@H](CC(=O)NCc3ccc(-c4ccccc4)cc3)O[C@H](CO)[C@H]1O2`, the inhibition was 19.8% (inactive).

Turning to `CCOC(=O)c1c(NC(=O)C(C)Sc2c[nH]c3ccccc23)sc2c1CCC2` (stereo not given), the inhibition was 67% [at 12.3 µM] (active).

For `CC(=O)Nc1ccc(C=Cc2ccc([N+](=O)[O-])cc2)cc1`, the inhibition is -56.5% [at 12.3 µM] (inactive).

As for `CN1CCN(CCCCOc2ccccc2-c2ccccc2)CC1`, the inhibition is 6.99% [at 12.3 µM] (inactive).

Turning to `CCN1C(=O)[C@H]2[C@@H](c3ccc(C(F)(F)F)cc3)N[C@]3(CCCN(Cc4ccc(Br)cc4)C3=O)[C@H]2C1=O`, the inhibition is -31.5% [at 12.3 µM] (inactive).

`Cc1ccc(-c2nc3ccc(Cl)cn3c2Cc2ccccc2)cc1`: the inhibition is -27% [at 12.3 µM] (inactive).

Turning to `CCCCNC(=O)C[C@@H]1C[C@@]2(C(=O)OC)CC(C)(C)CC=C2N(Cc2ccco2)C1=O`, the inhibition was 5.33% [at 12.3 µM] (inactive).

In the case of `CCCNC(=O)N(C)C[C@H]1Oc2ncc(C#Cc3ccncc3)cc2C(=O)N([C@@H](C)CO)C[C@@H]1C`, the inhibition is 0.597% (inactive).

Regarding `Cc1ccc(-c2csc(NC(=O)C3=COCCO3)n2)cc1C`, the inhibition was 55.4% [at 12.3 µM] (active).

For `O=C(NCc1ccncn1)[C@@H]1[C@@H](CO)[C@@H]2Cn3c(ccc(-c4ccc(F)cc4)c3=O)[C@@H]2N1CC1CC1`, the inhibition is -1.91% (inactive).

In the case of `COc1ccc(CN(C)C[C@H]2Oc3c(NC(=O)Nc4ccccc4)cccc3C(=O)N([C@@H](C)CO)C[C@@H]2C)cc1`, the inhibition was 6.99% (inactive).

Consider `O=S1(=O)c2c(cccc2N2CCCC2)O[C@H](COCc2ccccc2)CN1C1CC1`, for which the inhibition was -8.42% [at 12.3 µM] (inactive).

In the case of `O=C(CN(c1cc(C(F)(F)F)ccc1Cl)S(=O)(=O)c1ccccc1)NCc1cccnc1`, the inhibition is 85.1% [at 12.3 µM] (active).

`O=C(C[C@@H]1CC[C@H]2NC[C@H](O)COC[C@@H]2O1)NCCN1CCCCC1`: the inhibition is -8.63% (inactive).

As to `C#Cc1cc(N2CCN(C(=O)c3ccoc3)CC2)n2nc(-c3cccc(Cl)c3)cc2n1`, the inhibition is 2.89% [at 12.3 µM] (inactive).

`CCC(C)N1C(=S)SC(C)(C)C1N(O)C(=O)NC1CCCCC1` (stereo not given): the inhibition is 16.9% [at 12.3 µM] (inactive).

As to `C[C@@H]1CN([C@H](C)CO)C(=O)c2ccccc2-c2ccccc2CO[C@H]1CN(C)S(=O)(=O)c1ccsc1`, the inhibition is 15.4% (inactive).

Regarding `C[C@@H]1CN([C@H](C)CO)C(=O)c2cc(NC(=O)Nc3ccccc3)ccc2O[C@H]1CN(C)S(=O)(=O)c1ccc(F)cc1`, the inhibition is -5.96% (inactive).

Turning to `CCCN(C)C[C@H]1Oc2ncc(-c3ccccc3OC)cc2C(=O)N([C@H](C)CO)C[C@@H]1C`, the inhibition is 16.3% (inactive).

In the case of `Cc1noc(C)c1NC(=O)Nc1ccc2c(c1)C(=O)N([C@H](C)CO)C[C@@H](C)[C@H](CN(C)S(=O)(=O)c1ccc(Cl)cc1)OCCCC[C@H](C)O2`, the inhibition is -20.3% (inactive).

As for `O=C(C[C@H]1CC[C@H]2[C@@H](COC[C@H](O)CN2CCC(F)(F)F)O1)N1CCC(Cc2ccccc2)CC1`, the inhibition is 32.1% (inactive).

Consider `CN(C)C(=O)C[C@@H]1CC[C@H](NC(=O)NC2CCCC2)[C@H](CO)O1`, for which the inhibition is 2.96% (inactive).

Regarding `C[C@@H]1CN([C@H](C)CO)S(=O)(=O)c2ccc(-c3ccccc3)cc2O[C@H]1CN(C)C(=O)C1CCC1`, the inhibition was 19.5% (inactive).

Regarding `C[C@H]1CN([C@@H](C)CO)C(=O)c2cc(NC(=O)Nc3cccc4ccccc34)ccc2O[C@@H]1CN(C)C`, the inhibition is 3.97% (inactive).

Take `CCn1c(SCc2cc(=O)n3ccsc3n2)nc2ccccc21`: the inhibition was 9.35% [at 12.3 µM] (inactive).

Take `COc1cccc(S(=O)(=O)Nc2ccc3c(c2)[C@@H]2C[C@H](CC(=O)NC4CCCCC4)O[C@H](CO)[C@@H]2O3)c1`: the inhibition is -12.8% (inactive).

For the molecule `[N-]=[N+]=Nc1ccccc1C[C@@]1(C(=O)NCc2ccccc2)N=C(c2ccc(OCCCO)cc2)O[C@@H]1c1ccccc1`, the inhibition was 42.5% (inactive).

As to `COc1ccc(C(=O)Nc2cc(S(=O)(=O)N3CCCC3)ccc2Cl)cc1`, the inhibition is -8.82% [at 12.3 µM] (inactive).

With `COc1ccc(CNCCCNCc2ccc(OC)c(OC)c2)cc1OC`, the inhibition was -12.6% [at 12.3 µM] (inactive).

Consider `C[C@H](O)C#Cc1cnc2c(c1)C(=O)N([C@H](C)CO)C[C@@H](C)[C@H](CN(C)CC1CCCCC1)O2`, for which the inhibition was -6.75% (inactive).

Regarding `Cc1ccc(NC(=O)NNC(=O)c2sccc2-n2cccc2)cc1`, the inhibition was -3.39% [at 12.3 µM] (inactive).

As for `COc1ccc(-c2nnc(SCC(=O)c3ccc4c(c3)OCCO4)o2)cc1`, the inhibition is 22.9% [at 12.3 µM] (inactive).

Turning to `Cc1ccc(-c2cn3cc(C)ccc3n2)cc1`, the inhibition was 60.5% [at 12.3 µM] (active).

As for `CCN1C[C@@H]2[C@@H]3C(=O)N(Cc4ccccc4)C(=O)[C@@H]3[C@](C)(C1=O)N2C(=O)c1ccc(C(C)(C)C)cc1`, the inhibition is -9.05% [at 12.3 µM] (inactive).

For orientation: inhibition means the relative decrease from the control value, in per cent.
